# Reference: PMC8384837, “Expanding the binding specificity for RNA recognition by a PUF domain”
# Experiments:
# Experiment in all cases: yeast three-hybrid, YBZ-1, SC-Leu-His + 0.5 mM 3-AT, 4 days
# Settings in all cases: tags: N-Gal4 AD-HA kept; label: inside an RPR1-promoter hybrid RNA with tandem MS2 sites; ssRNA
# PUM1 PUF domain R5-MYW = PUM1 PUF domain R5-MYW (Homo sapiens, UniProt Q14671 828-1176, C1007M;R1008Y;Q1011W)
# In short: (§1)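 The interaction score is the log change in how often each variant appears, from input to selection. Frequencies came from PCR-amplified, Illumina-sequenced repeat regions of Pumilio-1 PUF domain libraries grown in strain YBZ-1 (LexA–MS2 coat fusion, HIS3 reporter) alongside matching RNA elements. Input plates were SC-Leu and selection plates were SC-Leu-His + 0.5 mM 3-AT, each for four days, and the log2 calculation used a pseudocount of 1 where a variant was absent.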
# PUM1 PUF domain R5-PRL = PUM1 PUF domain R5-PRL (Homo sapiens, UniProt Q14671 828-1176, C1007P;Q1011L)
# In short: as §1
# PUM1 PUF domain R5-SNN = PUM1 PUF domain R5-SNN (Homo sapiens, UniProt Q14671 828-1176, C1007S;R1008N;Q1011N)
# In short: as §1
# PUM1 PUF domain R3-RSY = PUM1 PUF domain R3-RSY (Homo sapiens, UniProt Q14671 828-1176, C935R;R936S;Q939Y)
# In short: as §1
# PUM1 PUF domain R3-RAL = PUM1 PUF domain R3-RAL (Homo sapiens, UniProt Q14671 828-1176, C935R;R936A;Q939L)
# In short: as §1
# PUM1 PUF domain R3-VCK = PUM1 PUF domain R3-VCK (Homo sapiens, UniProt Q14671 828-1176, C935V;R936C;Q939K)
# In short: as §1
# PUM1 PUF domain R1-RYT = PUM1 PUF domain R1-RYT (Homo sapiens, UniProt Q14671 828-1176, S863R;R864Y;Q867T)
# In short: as §1
# PUM1 PUF domain R2-CYP = PUM1 PUF domain R2-CYP (Homo sapiens, UniProt Q14671 828-1176, N899C;Q903P)
# In short: as §1
# PUM1 PUF domain R2-RRS = PUM1 PUF domain R2-RRS (Homo sapiens, UniProt Q14671 828-1176, N899R;Y900R;Q903S)
# In short: as §1
# PUM1 PUF domain R7-RRD = PUM1 PUF domain R7-RRD (Homo sapiens, UniProt Q14671 828-1176, S1079R;N1080R;E1083D)
# In short: as §1
# PUM1 PUF domain R7-GTS = PUM1 PUF domain R7-GTS (Homo sapiens, UniProt Q14671 828-1176, S1079G;N1080T;E1083S)
# In short: as §1
# PUM1 PUF domain R2-RRM = PUM1 PUF domain R2-RRM (Homo sapiens, UniProt Q14671 828-1176, N899R;Y900R;Q903M)
# In short: as §1
# PUM1 PUF domain R2-DFE = PUM1 PUF domain R2-DFE (Homo sapiens, UniProt Q14671 828-1176, N899D;Y900F;Q903E)
# In short: as §1
sequence,measurement,setting,value
GGCUAGAACUAGUGGAUCCCCCGGCGCCCGGCGGCUCGAGCCCGGGUAAGUGUUAAUAGUCUGCAUGCCGCCGGGCGCCAUGCCUGCAGGUCGACUCUAGAAAACAUG,binding signal,PUM1 PUF domain R5-MYW,3.48 log2 enrichment (interaction score)
same,binding signal,PUM1 PUF domain R5-PRL,4.51 log2 enrichment (interaction score)
same,binding signal,PUM1 PUF domain R5-SNN,4.07 log2 enrichment (interaction score)
GGCUAGAACUAGUGGAUCCCCCGGCGCCCGGCGGCUCGAGCCCGGGUAAGUGUAAUUAGUCUGCAUGCCGCCGGGCGCCAUGCCUGCAGGUCGACUCUAGAAAACAUG,binding signal,PUM1 PUF domain R3-RSY,2.82 log2 enrichment (interaction score)
same,binding signal,PUM1 PUF domain R3-RAL,3.32 log2 enrichment (interaction score)
same,binding signal,PUM1 PUF domain R3-VCK,2.57 log2 enrichment (interaction score)
GGCUAGAACUAGUGGAUCCCCCGGCGCCCGGCGGCUCGAGCCCGGGUAAGUGUAAAUCGUCUGCAUGCCGCCGGGCGCCAUGCCUGCAGGUCGACUCUAGAAAACAUG,binding signal,PUM1 PUF domain R1-RYT,5.12 log2 enrichment (interaction score)
GGCUAGAACUAGUGGAUCCCCCGGCGCCCGGCGGCUCGAGCCCGGGUAAGUGUAAAAAGUCUGCAUGCCGCCGGGCGCCAUGCCUGCAGGUCGACUCUAGAAAACAUG,binding signal,PUM1 PUF domain R2-CYP,5.81 log2 enrichment (interaction score)
same,binding signal,PUM1 PUF domain R2-RRS,1.22 log2 enrichment (interaction score)
GGCUAGAACUAGUGGAUCCCCCGGCGCCCGGCGGCUCGAGCCCGGGUAAGUCUAAAUAGUCUGCAUGCCGCCGGGCGCCAUGCCUGCAGGUCGACUCUAGAAAACAUG,binding signal,PUM1 PUF domain R7-RRD,2.84 log2 enrichment (interaction score)
GGCUAGAACUAGUGGAUCCCCCGGCGCCCGGCGGCUCGAGCCCGGGUAAGUGUAAGUAGUCUGCAUGCCGCCGGGCGCCAUGCCUGCAGGUCGACUCUAGAAAACAUG,binding signal,PUM1 PUF domain R3-VCK,1.58 log2 enrichment (interaction score)
GGCUAGAACUAGUGGAUCCCCCGGCGCCCGGCGGCUCGAGCCCGGGUAAGUUUAAAUAGUCUGCAUGCCGCCGGGCGCCAUGCCUGCAGGUCGACUCUAGAAAACAUG,binding signal,PUM1 PUF domain R7-RRD,4.81 log2 enrichment (interaction score)
same,binding signal,PUM1 PUF domain R7-GTS,2.61 log2 enrichment (interaction score)
GGCUAGAACUAGUGGAUCCCCCGGCGCCCGGCGGCUCGAGCCCGGGUAAGUGUAAAGAGUCUGCAUGCCGCCGGGCGCCAUGCCUGCAGGUCGACUCUAGAAAACAUG,binding signal,PUM1 PUF domain R2-RRM,2.71 log2 enrichment (interaction score)
same,binding signal,PUM1 PUF domain R2-DFE,7.89 log2 enrichment (interaction score)
same,binding signal,PUM1 PUF domain R2-CYP,2.3 log2 enrichment (interaction score)
same,binding signal,PUM1 PUF domain R2-RRS,2.87 log2 enrichment (interaction score)
